Some compounds were tested as several samples or in several runs, with calls that do not always agree. The source made the active and inactive calls. How the source made its calls: active means hit-call score of the fitted dose curve at least 0.9, where 1 is the maximum; inactive means score below 0.9.
How the values were obtained:
[1] = ATG_GLI_CIS: Attagene CIS-FACTORIAL HepG2 Assay for human Zinc Finger Protein GLI1 (AID 2282945); settings: HepG2, Attagene cis-factorial reporter mRNA, GLI element; actives raise or lower the signal
In short: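 Transiently transfected HepG2 cells report endogenous transcription factor activity via cis-element-driven reporter units. After 24 h compound exposure, reporter mRNA was measured by RT-PCR with capillary electrophoresis; bidirectional fitting against DMSO baseline.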

[2] = ATG_GRE_CIS: Attagene CIS-FACTORIAL HepG2 Assay for human Glucocorticoid Response Elements (GRE) (AID 2282947); settings: HepG2 GRE cis-reporter, Attagene multiplex mRNA; actives raise or lower the signal
In short: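 Fluorescence intensity of reporter-specific cDNA fragments, separated by capillary electrophoresis, provides the signal. Constructs carry cis-regulating promoters in transiently transfected HepG2 liver cells; 24 h incubation; fitting is bidirectional against DMSO.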

[3] = ATG_M_06_CIS: Attagene CIS-FACTORIAL HepG2 Assay for M06 Transcription Factor (Internal Marker) (AID 2282950); settings: HepG2 Attagene CIS-FACTORIAL M06 internal marker reporter; actives raise or lower the signal
In short: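 Internal background marker within multiplexed cis-reporter HepG2 system. Cells transiently transfected, dosed 24 h; reporter mRNA measured by RT-PCR, HpaI digestion and capillary electrophoresis. Bidirectional fit relative to DMSO.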

[4] = target: Hypoxia-inducible factor 1-alpha (Homo sapiens) (UniProt Q16665); test: ATG_HIF1a_CIS: Attagene CIS-FACTORIAL HepG2 Assay for human Hypoxia Inducible Factor 1 (HIF1A) (AID 2282951); settings: HepG2 Attagene cis-factorial HIF1a reporter transcription; actives raise or lower the signal
Chain of Hypoxia-inducible factor 1-alpha (Homo sapiens) (Q16665 whole entry, looked up, the tested form may be a part): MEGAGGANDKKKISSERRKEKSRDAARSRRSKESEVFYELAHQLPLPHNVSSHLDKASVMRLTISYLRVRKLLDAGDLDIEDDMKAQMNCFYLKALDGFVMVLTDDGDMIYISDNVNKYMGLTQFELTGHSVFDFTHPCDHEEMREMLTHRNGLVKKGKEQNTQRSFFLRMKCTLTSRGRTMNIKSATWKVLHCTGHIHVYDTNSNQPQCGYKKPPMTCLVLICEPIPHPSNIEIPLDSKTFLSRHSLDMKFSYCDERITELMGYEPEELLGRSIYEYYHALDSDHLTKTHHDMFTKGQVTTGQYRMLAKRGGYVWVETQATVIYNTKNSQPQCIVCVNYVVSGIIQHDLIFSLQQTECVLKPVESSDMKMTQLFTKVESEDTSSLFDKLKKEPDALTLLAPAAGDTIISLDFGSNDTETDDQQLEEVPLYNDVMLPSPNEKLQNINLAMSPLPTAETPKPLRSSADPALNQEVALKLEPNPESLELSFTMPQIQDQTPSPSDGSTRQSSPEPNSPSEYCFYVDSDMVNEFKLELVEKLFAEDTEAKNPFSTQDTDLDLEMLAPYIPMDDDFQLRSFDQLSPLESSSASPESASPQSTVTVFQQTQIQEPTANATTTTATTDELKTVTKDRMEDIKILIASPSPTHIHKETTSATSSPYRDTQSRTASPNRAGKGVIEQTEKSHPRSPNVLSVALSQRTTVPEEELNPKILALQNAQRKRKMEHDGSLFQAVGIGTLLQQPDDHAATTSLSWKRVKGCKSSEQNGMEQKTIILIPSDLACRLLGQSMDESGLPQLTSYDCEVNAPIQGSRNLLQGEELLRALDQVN
In short: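 Transient MRTU transfection of human HepG2 liver cells, 24 h compound treatment, then total RNA isolation, oligo(dT) reverse transcription, PCR amplification, fluorescent labelling and capillary electrophoresis of reporter fragments. Gain or loss relative to DMSO.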

[5] = target: Hepatocyte nuclear factor 6 (Homo sapiens) (UniProt Q9UBC0); test: ATG_HNF6_CIS: Attagene CIS-FACTORIAL HepG2 Assay for human Hepatocyte Nuclear Factor 6 (HNF6) (AID 2282952); settings: HepG2 Attagene cis-factorial HNF6 reporter transcription; actives raise or lower the signal
Chain of Hepatocyte nuclear factor 6 (Homo sapiens) (Q9UBC0 whole entry, looked up, the tested form may be a part): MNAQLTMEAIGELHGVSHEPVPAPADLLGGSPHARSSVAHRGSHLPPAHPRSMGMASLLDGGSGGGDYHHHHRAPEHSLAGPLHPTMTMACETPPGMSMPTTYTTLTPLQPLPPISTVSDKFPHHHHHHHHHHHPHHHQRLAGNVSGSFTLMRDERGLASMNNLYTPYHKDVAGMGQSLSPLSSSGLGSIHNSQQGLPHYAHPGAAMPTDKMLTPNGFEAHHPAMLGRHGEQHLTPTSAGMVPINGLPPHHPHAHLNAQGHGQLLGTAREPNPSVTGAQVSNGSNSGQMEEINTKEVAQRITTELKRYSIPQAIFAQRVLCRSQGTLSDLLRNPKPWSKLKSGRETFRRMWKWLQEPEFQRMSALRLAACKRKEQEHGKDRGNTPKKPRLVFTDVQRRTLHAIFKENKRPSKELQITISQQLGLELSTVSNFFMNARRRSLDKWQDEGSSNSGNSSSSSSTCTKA
In short: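 Using cis-element reporters in HepG2 liver cells, the assay tracks endogenous factor-driven transcription 24 h post-dosing. Signal comes from 6-FAM-labelled, HpaI-digested RT-PCR fragments, with gain or loss scored against DMSO.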

[6] = ATG_MRE_CIS: Attagene CIS-FACTORIAL HepG2 Assay for human Metal Responsive Element (MRE) (AID 2282954); settings: HepG2 MRE cis-reporter transcription, Attagene multiplex; actives raise or lower the signal
In short: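 Measured here is mRNA induction from an MRE cis-element reporter in HepG2 after 24 h, quantified by fluorescence of labelled RT-PCR products on capillary electrophoresis; gain- and loss-of-signal fits use DMSO as baseline.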

[7] = ATG_PBREM_CIS: Attagene CIS-FACTORIAL HepG2 Assay for human Phenobarbital-responsive Enhancer Module (PBREM) (AID 2282955); settings: HepG2 PBREM cis-reporter, Attagene multiplexed transcription; actives raise or lower the signal
In short: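 Endogenous transcription factors in human liver HepG2 cells drive a PBREM cis-element reporter, whose transcript level after 24 h treatment is quantified by RT-PCR with capillary electrophoresis; activity fitted in both directions against DMSO.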

[8] = target: Paired box protein Pax-6 (Homo sapiens) (UniProt P26367); test: ATG_Pax6_CIS: Attagene CIS-FACTORIAL HepG2 Assay for human Paired Box 6 (PAX6) (AID 2282956); settings: HepG2 CIS-FACTORIAL PAX6 reporter transcription, RNA readout; actives raise or lower the signal
Chain of Paired box protein Pax-6 (Homo sapiens) (P26367 whole entry, looked up): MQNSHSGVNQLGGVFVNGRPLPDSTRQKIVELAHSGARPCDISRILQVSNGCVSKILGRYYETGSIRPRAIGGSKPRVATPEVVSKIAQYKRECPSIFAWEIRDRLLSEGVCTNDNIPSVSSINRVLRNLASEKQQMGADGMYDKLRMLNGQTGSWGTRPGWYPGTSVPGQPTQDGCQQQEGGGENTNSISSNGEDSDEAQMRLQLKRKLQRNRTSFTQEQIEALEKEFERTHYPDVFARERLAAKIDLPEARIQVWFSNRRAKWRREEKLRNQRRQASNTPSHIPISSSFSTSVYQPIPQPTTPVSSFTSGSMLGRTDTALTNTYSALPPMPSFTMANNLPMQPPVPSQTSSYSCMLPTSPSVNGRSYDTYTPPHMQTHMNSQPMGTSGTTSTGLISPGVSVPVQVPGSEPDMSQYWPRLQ
In short: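 DMSO-referenced bidirectional fits of reporter mRNA fluorescence; HepG2 with transient cis-promoter MRTUs, 24 h post-dose, RT-PCR plus capillary electrophoresis detection.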

[9] = ATG_PXRE_CIS: Attagene CIS-FACTORIAL HepG2 Assay for human Pregnane X Receptor Element (PXRE) (AID 2282957); settings: HepG2 Attagene CIS-FACTORIAL PXRE reporter, mRNA; actives raise or lower the signal
In short: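 Using HepG2 transfected with multiple reporter transcription units, endogenous factor-driven transcription was scored as reporter mRNA after 24 h exposure.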

[10] = ATG_PPRE_CIS: Attagene CIS-FACTORIAL HepG2 Assay for human Peroxisome Proliferator-activated Response Element (PPRE) (AID 2282958); settings: HepG2 PPRE cis-element reporter, Attagene transcription factor profiling; actives raise or lower the signal
In short: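 HepG2, transient MRTU transfection (cis promoter elements, endogenous TFs). 24 h dosing. RNA → oligo(dT) RT → PCR → 6-FAM primer extension → HpaI digest → CE. Bidirectional fit vs DMSO.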

[11] = ATG_RORE_CIS: Attagene CIS-FACTORIAL HepG2 Assay for human RAR-related Orphan Receptor Element (RORE) (AID 2282959); settings: HepG2 Attagene cis-factorial RORE reporter, mRNA; actives raise or lower the signal
In short: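 Transient MRTU transfection of human HepG2 liver cells (FuGene 6); 24 h compound exposure; TriZol RNA, oligo(dT) RT, PCR, FAM labeling, HpaI cut, CE fragment analysis. DMSO = negative control/baseline.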

[12] = ATG_Sox_CIS: Attagene CIS-FACTORIAL HepG2 Assay for human SRY-box transcription factor (SOX) (AID 2282960); settings: HepG2 Attagene cis-factorial SOX reporter, mRNA; actives raise or lower the signal
In short: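 Endogenous factor activity in human liver HepG2 cells carrying transfected cis-regulated reporter units. RNA taken 24 h post-dose, reverse-transcribed, PCR-amplified and sized by capillary electrophoresis. Gain or loss of signal fitted relative to DMSO.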

[13] = target: Transcription factor Sp1 (Homo sapiens) (UniProt P08047); test: ATG_Sp1_CIS: Attagene CIS-FACTORIAL HepG2 Assay for human Specificity Protein 1 (Sp1) (AID 2282961); settings: HepG2 Sp1 cis-reporter transcription, actives raise or lower the signal
Chain of Transcription factor Sp1 (Homo sapiens) (P08047 whole entry, looked up): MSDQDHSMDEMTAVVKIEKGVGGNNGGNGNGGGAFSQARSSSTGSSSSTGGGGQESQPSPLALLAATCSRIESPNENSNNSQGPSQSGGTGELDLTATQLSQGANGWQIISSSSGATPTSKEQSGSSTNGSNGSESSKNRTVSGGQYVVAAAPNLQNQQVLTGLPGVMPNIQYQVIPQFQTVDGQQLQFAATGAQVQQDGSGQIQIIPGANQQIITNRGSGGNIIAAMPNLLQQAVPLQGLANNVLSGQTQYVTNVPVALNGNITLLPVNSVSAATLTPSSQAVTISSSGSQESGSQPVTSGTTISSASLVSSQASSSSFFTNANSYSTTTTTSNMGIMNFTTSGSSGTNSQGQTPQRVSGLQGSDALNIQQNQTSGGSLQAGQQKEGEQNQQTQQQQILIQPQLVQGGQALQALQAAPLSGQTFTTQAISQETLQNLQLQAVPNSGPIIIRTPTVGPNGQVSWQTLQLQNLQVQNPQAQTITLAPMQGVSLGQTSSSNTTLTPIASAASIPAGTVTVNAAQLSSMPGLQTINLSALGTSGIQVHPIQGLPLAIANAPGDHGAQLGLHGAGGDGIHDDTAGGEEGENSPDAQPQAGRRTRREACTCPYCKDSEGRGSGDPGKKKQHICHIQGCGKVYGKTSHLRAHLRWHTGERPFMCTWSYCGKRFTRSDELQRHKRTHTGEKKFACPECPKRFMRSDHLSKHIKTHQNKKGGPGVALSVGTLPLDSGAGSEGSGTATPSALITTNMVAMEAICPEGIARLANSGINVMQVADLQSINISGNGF
In short: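 Transient MRTU-transfected HepG2, 24 h compound exposure. Total RNA → oligo(dT) RT → PCR of reporter → 6-FAM primer extension → HpaI digest → CE. Endpoint fitted both directions vs DMSO.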

[14] = target: Signal transducer and activator of transcription 3 (Homo sapiens) (UniProt P40763); test: ATG_STAT3_CIS: Attagene CIS-FACTORIAL HepG2 Assay for human Signal Transducer and Activator of Transcription 3 (STAT3) (AID 2282963); settings: HepG2, Attagene cis-factorial STAT3 reporter transcription; actives raise or lower the signal
Chain of Signal transducer and activator of transcription 3 (Homo sapiens) (P40763 whole entry, looked up, the tested form may be a part): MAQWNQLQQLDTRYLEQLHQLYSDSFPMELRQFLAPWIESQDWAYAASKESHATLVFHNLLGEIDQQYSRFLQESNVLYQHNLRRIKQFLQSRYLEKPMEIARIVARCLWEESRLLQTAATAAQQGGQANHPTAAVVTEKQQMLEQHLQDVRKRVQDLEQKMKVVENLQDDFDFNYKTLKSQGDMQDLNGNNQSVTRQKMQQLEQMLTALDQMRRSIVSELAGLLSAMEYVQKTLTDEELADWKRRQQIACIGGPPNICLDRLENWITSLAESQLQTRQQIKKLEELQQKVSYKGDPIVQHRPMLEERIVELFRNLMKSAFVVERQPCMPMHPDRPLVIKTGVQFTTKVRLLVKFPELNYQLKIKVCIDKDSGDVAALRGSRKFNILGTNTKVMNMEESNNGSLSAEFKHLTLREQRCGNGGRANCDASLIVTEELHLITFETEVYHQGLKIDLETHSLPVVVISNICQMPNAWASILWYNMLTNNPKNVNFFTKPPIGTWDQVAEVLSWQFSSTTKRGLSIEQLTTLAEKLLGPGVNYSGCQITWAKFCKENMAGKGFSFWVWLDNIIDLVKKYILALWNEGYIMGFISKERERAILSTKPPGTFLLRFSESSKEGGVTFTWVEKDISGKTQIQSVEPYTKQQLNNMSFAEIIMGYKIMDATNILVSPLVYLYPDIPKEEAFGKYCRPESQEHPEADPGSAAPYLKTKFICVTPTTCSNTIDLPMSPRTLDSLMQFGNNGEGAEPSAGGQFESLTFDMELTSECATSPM
In short: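 Fluorescence intensity of 6-FAM-labelled reporter fragments, separated by capillary electrophoresis after RT-PCR, gave the signal. Cells were HepG2 transfected with cis-element reporter units and treated 24 h; fitting was bidirectional relative to DMSO.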

[15] = ATG_TA_CIS: Attagene CIS-FACTORIAL HepG2 Assay for human TA Basal Promoter (AID 2282964); settings: HepG2 Attagene CIS-factorial TA basal promoter reporter; actives raise or lower the signal
In short: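 HepG2 cells transiently transfected with multiple reporter units under cis promoter elements, reporting endogenous transcription factor activity; this endpoint tracks the TA basal promoter as background control. Reporter mRNA after 24 h dosing measured by RT-PCR/capillary electrophoresis; bidirectional fits versus DMSO.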

[16] = ATG_ISRE_CIS: Attagene CIS-FACTORIAL HepG2 Assay for human Interferon Regulatory Factor 1 (IRF1) binding to an Interferon-Stimulated Response Element (ISRE) (AID 2282948); settings: HepG2 ISRE cis-reporter (Attagene), mRNA transcription readout; actives raise or lower the signal
In short: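 Uses HepG2 liver cells transfected with cis-regulated reporters and measures mRNA 24 h post-dosing through RT-PCR, primer-extension labelling and capillary electrophoresis, with DMSO as negative control.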

[17] = ATG_M_32_CIS: Attagene CIS-FACTORIAL HepG2 Assay for M32 Transcription Factor (Internal Marker) (AID 2282949); settings: HepG2 Attagene cis-factorial M32 reporter, mRNA; actives raise or lower the signal;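 further: background control marker of the multiplexed CIS panel rather than a real target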
In short: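 HepG2 human liver cells transiently transfected with cis-promoter-driven multiple reporter transcription units, dosed 24 h. Reporter mRNA quantified by RT-PCR, FAM-labelled primer extension, HpaI digest and capillary electrophoresis; bidirectional fit versus DMSO baseline.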

[18] = target: Heat shock factor protein 1 (Homo sapiens) (UniProt Q00613); test: ATG_HSE_CIS: Attagene CIS-FACTORIAL HepG2 Assay for human Heat Shock Transcription Factor 1 (HSE) (AID 2282953); settings: HepG2 HSE cis-reporter, Attagene RNA transcription; actives raise or lower the signal
Chain of Heat shock factor protein 1 (Homo sapiens) (Q00613 whole entry, looked up): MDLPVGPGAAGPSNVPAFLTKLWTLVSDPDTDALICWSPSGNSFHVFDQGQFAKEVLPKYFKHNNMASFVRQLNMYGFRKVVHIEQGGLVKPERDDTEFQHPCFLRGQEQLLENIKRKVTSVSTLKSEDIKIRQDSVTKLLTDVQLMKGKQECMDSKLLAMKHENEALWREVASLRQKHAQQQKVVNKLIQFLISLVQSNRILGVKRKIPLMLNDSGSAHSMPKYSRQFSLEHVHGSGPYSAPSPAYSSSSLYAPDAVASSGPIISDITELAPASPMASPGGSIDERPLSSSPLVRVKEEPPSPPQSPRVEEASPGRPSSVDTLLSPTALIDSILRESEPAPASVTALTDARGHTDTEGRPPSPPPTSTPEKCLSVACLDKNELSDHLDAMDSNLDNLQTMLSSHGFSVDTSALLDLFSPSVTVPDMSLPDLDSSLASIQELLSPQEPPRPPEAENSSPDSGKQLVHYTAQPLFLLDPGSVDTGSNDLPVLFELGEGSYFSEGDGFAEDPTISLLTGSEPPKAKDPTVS
In short: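 HepG2 cells transfected with cis-promoter reporter units sensing endogenous transcription factor activity; reporter mRNA quantified 24 h post-dose by RT-PCR and capillary electrophoresis of 6-FAM-labelled products. Bidirectional fitting against DMSO.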

[19] = ATG_SREBP_CIS: Attagene CIS-FACTORIAL HepG2 Assay for human Sterol Regulatory Element Binding (SREBP) (AID 2282962); settings: HepG2 Attagene cis-factorial SREBP reporter, mRNA; actives raise or lower the signal
In short: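 In this cis-format assay, HepG2 liver cells express reporters controlled by promoter elements responsive to native transcription factors. Exposure lasts 24 h; reporter mRNA fluorescence from capillary electrophoresis gives the signal, fitted bidirectionally against DMSO.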

Measured: AC50

CCCOC(=O)CC
not listed: [16] | [17] | [18] | [19]
inactive: all other assays above

Cc1cc(N)n(-c2ccccc2)n1
active: [9] 39.5 µM
not listed: [2] | [19]
inactive: all other assays above

CC(=O)CC(C)(C)C1CCCCC1
active: [9] 30.7 µM
not listed: [2]
inactive: all other assays above

CC(=O)c1cccnc1
not listed: [7] | [17] | [18] | [19]
inactive: all other assays above

Nc1ccc(N)c([N+](=O)[O-])c1
inactive: [1] | [2] | [3] | [4] | [18] | [6] | [7] | [8] | [9] | [12] | [13] | [19] | [14] | [15]
active: [18] 25.9 µM

CC(=O)CCC=C(C)CCC=C(C)C
active: [9] 6.98 µM
not listed: [2] | [10]
inactive: all other assays above

CC1=CC(O)CC(C)(C)C1 (stereo not drawn)
active: [9] 10.8 µM
not listed: [7] | [11] | [15] | [16] | [18]
inactive: all other assays above

CCCCCCCCOC(C)=O
active: [9] 73.1 µM
not listed: [2] | [7]
inactive: all other assays above

CCCCN(CCCC)CCCCCCN(CCCC)CCCC
not listed: [2] | [6] | [7] | [15]
inactive: all other assays above
